This note sets out measurements from PubChem BioAssay AID2685 (National Center for Advancing Translational Sciences (NCATS), 2010).

The whole screen tested about 320,000 compounds, of which about 2,100 (0.66%) were called active. Inconclusive results (about 53%) are left out. Calls follow the shape of the dose curve; as a rule, active = well fitted inhibition curve with a large enough effect in the signal ratio, with a control signal flat (not every such curve was filed as active); inconclusive = small, poorly fitted or top-dose-only effect, or effect the other way, or a change in a side signal; inactive = flat fitted curve, though single readings scatter; the % refers to the signal ratio. Many of the other results were omitted from the sample, so actives are more common in it than they were.
Potency is read from the fitted curve at half-maximal effect.

This assay can be described thus: qHTS Assay for Lipid Storage Modulators in Drosophila S3 Cells.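 As to cell number change: cells counted by Cell Tracker Red CMTPX staining in the red channel.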 As to lipid storage change, negative = inhibition: % is scaled to controls: 0 for no effect and ±100 for the full control effect. The following applies: BODIPY lipid droplet fluorescence, 18-24 h, cells fed with added oleic acid; cell number change: measured here: cell count max response; series mostly up to 46.1 µM. The essentials:
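Drosophila S3 cells got compounds at several concentrations plus oleic acid (400 uM solution). Laser-scanning cytometry with 488 nm excitation read lipid droplets at 500-530 nm and cells at 575-640 nm. Percent activity was relative to 20 uM Triacsin C.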
In general terms: In qHTS, concentration-response curves come from the screen itself.
For the molecule `COCCN1Cc2cccc(C(=O)NC(C)CCc3ccco3)c2C1=O` (centres undefined), the Potency result was “inactive” and the cell number change was found to be 4.03%.
Consider `COC(=O)CCCCCN1C(=O)NC(c2ccccc2)C(C(=O)OCc2ccccc2)=C1C` (centres undefined), for which the Potency entry was “inactive” and the cell number change amounted to 10%.
As to `COc1ccc(C(CCN2CCCC(C)C2)c2c(OC)cc(OC)c3c(C)cc(=O)oc23)cc1` (centres undefined), the Potency entry was “inactive” and the cell number change was 7.77%.
Taken in the same sequence, the figures for `Cc1ccc(CNC(=O)c2cc(C3CC3)nc3c2cnn3C(C)C)cc1` were “inactive” and -11.5%.
Taken in the same sequence, the figures for `COc1cccc(NS(=O)(=O)c2ccc3c(c2)CCN3C(C)=O)c1` were 1.64 µM (active) and -8.33%.
Taken in the same sequence, the figures for `CCCCCn1c(CN2CCN(Cc3ccccc3)CC2)nc2c1c(=O)[nH]c(=O)n2C` were “inactive” and -7.44%.
Turning to `Cc1cc(=O)[nH]c(SCC2(O)C3CC4CC(C3)CC2C4)n1` (centres undefined), the Potency is 29.1 µM (active) and the cell number change amounted to -7.4%.
Taken in the same sequence, the figures for `CCOc1ccc(N(CC(=O)NCCSCc2ccccc2)S(C)(=O)=O)cc1` were “inactive” and 10.5%.
`CCc1nn(CCCC(=O)N2CCC(C)CC2)c(=O)c2cc3occc3n12`: the Potency is 4.11 µM (active).
The same measure, in the same setting: the same measure for `CC1CC(Nc2ccccc2)=CC(=O)O1` (centres undefined): “inactive”.
Turning to `O=C(O)CC(NC(=O)c1ccco1)c1ccco1` (centres undefined), the Potency result is “inactive” and the cell number change was 3.18%.
For the molecule `COCCOC(=O)c1c(C)oc2ccc(OC(=O)c3ccc4c(c3)OCO4)cc12`, the Potency result is “inactive”.
Take `CCCN(C(=O)C1=COCCO1)c1c(N)n(Cc2ccccc2)c(=O)[nH]c1=O`: the cell number change is -8.42% and the lipid storage change, negative = inhibition is 5.43% [at 0.0737 µM] (inactive).
Take `Cc1ccc(/C=N/NC(=O)c2nnn(-c3nonc3N)c2-c2ccccc2)o1`: the Potency entry was “inactive” and the cell number change is 4.2%.
Taken in the same sequence, the figures for `CCN(CC)CCNC(=O)CCc1n[nH]c(=O)c2ccccc12` were “inactive” and -11.1%.
`COc1ccc(NC(=O)CN(c2ccc([N+](=O)[O-])cc2)S(=O)(=O)c2ccccc2)c(OC)c1`: the Potency entry was “inactive” and the cell number change is -1.88%.
Taken in the same sequence, the figures for `CCOC(=O)c1ccc(N(CC(=O)NC2CCCCC2)C(=O)CNC(=O)c2ccco2)cc1` were “inactive” and 11.2%.
On to `C=Cc1ccc(C(=O)N2CCCC(CCC(=O)N3CCN(c4ccccn4)CC3)C2)cc1` (centres undefined), for which the Potency entry is “inactive” and the cell number change was -2.91%.
Taken in the same sequence, the figures for `CCCS(=O)(=O)Nc1cccc(-c2cn3c(n2)SCC3)c1` were “inactive” and -21.2%.
For `O=c1[nH]c(C2CCCN(S(=O)(=O)c3cccc(F)c3)C2)nc2c1nnn2Cc1ccccc1` (centres undefined), in that order: “inactive” and 10.8%.
With `CC(C)c1cc(C(=O)N2CCCC(C(=O)c3ccc4ccccc4c3)C2)on1` (centres undefined), the Potency result was “inactive”.
Consider `COc1ccc(NC(=O)C2CCCCN2N)cc1OC` (centres undefined), for which the Potency entry was “inactive” and the cell number change turned out to be -2.19%.
For `O=c1c2cnn(-c3ccccc3)c2ncn1Cc1ccccn1`, in that order: “inactive” and 26.2%.
Taken in the same sequence, the figures for `O=C(Nc1cccc(C(F)(F)F)c1)Oc1ccc(Cl)c2cccnc12` were 8.2 µM (active) and -22.5%.
For `COC(=O)c1ccccc1NC(=O)c1nc(S(=O)(=O)Cc2ccccc2)ncc1Cl`, in that order: “inactive” and -21.2%.
As for `COc1ccc(C2C(C(=O)NCc3cccnc3)c3ccccc3C(=O)N2C)cc1OC` (centres undefined), the Potency was 2.59 µM (active) and the cell number change is -17.1%.
On to `CCOc1cc(C2C(C#N)=C(N)SC(N)=C2C#N)ccc1OCCN1CCOCC1`, for which the Potency entry is “inactive”.
As to `CCN(CC)CCn1c2ccccc2c2nc3ccc([N+](=O)[O-])cc3cc21`, the Potency entry was “inactive” and the cell number change amounted to 8.11%.
Consider `O=C(CC1C(=O)NCCN1Cc1ccccc1)NC1CCCCCC1` (centres undefined), for which the Potency entry is “inactive” and the cell number change was 13.2%.
As for `CCCS(=O)(=O)c1nc(S(=O)(=O)c2ccc(C)cc2)c(N2CCN(C)CC2)s1`, the Potency entry is “inactive”.
With `CC(=O)CSc1cc(-c2ccccc2)nc2ncnn12`, the Potency entry is “inactive” and the cell number change amounted to -21.4%.
In the case of `CC(Sc1cccc(C(F)(F)F)c1)C(=O)NC(N)=O` (centres undefined), the Potency entry is “inactive” and the cell number change is 10.6%.
Regarding `COC(=O)c1ccc(OC(=O)CCN2C(=O)C3C4c5ccccc5C(c5ccccc54)C3C2=O)cc1` (centres undefined), the Potency result is “inactive” and the cell number change was -1.2%.
For `Cc1ccc(C=Nc2ccccc2C(N)=O)o1`, in that order: “inactive” and -8.21%.
Taken in the same sequence, the figures for `CC(=O)Nc1ccc(S(=O)(=O)Nc2cccc(-c3ccc4nncn4n3)c2)cc1` were 0.731 µM (active) and -19.1%.
Consider `Cc1ccc(-c2nn(CC(=O)O)c(=O)c3ccccc23)cc1`, for which the Potency entry is “inactive” and the cell number change came to -4.34%.
For `COCCN(C(=O)C(=O)NC1CCCC1)C(C(=O)NC1CCCC1)c1ccccc1F` (centres undefined), in that order: “inactive” and 6.8%.
For `CCSCCc1nnc(NC(=O)Nc2cccc(C(F)(F)F)c2)s1`, in that order: 20.6 µM (active) and -21.6%.
Taken in the same sequence, the figures for `COC(=O)c1ccc(N2C(=O)c3cc(N4CCOCC4)c([N+](=O)[O-])cc3C2=O)cc1` were “inactive” and 0.29%.
As to `C=CCOC(=O)C1=C(C)NC(=O)NC1c1cc2c(cc1Br)OCO2` (centres undefined), the Potency result is “inactive” and the cell number change is -17.1%.
For `Cn1c(=O)c2sccc2n2c(CCCC(=O)Nc3ccc(F)cc3F)nnc12`, in that order: 9.2 µM (active) and -23.8%.
Taken in the same sequence, the figures for `COc1cccc(CNC(=O)CCCn2ncn3c(cc4occc43)c2=O)c1` were “inactive” and -2.59%.
On to `Cc1cccc(NC(=O)c2cc(Cl)ccc2[N+](=O)[O-])c1`, for which the Potency entry was “inactive”.
Same read-out and setting: the same measure for `COc1ccc(C2=CC(=O)C[C@H](c3ccc(F)cc3)C2)cc1F`: “inactive”.
With `COc1ccc(N(C(=O)c2snc(C(N)=O)c2N)C(C(=O)NC2CCCC2)c2cc(OC)ccc2OC)c(OC)c1` (centres undefined), the Potency entry is “inactive” and the cell number change was -0.901%.
On to `CC(C)N(Cc1nnc(-c2ccc(Cl)cc2)o1)C(=O)c1cc2ccccc2o1`, for which the Potency entry is “inactive” and the cell number change is -8.15%.
With `COc1ccc(C(=O)N/C(=C\c2cn(C)c3ccccc23)C(=O)N2CCOCC2)cc1`, the Potency entry was “inactive” and the cell number change is 8.73%.
Taken in the same sequence, the figures for `CCn1cc(CNC(=O)c2ccc(OC3CCN(Cc4ccccn4)CC3)cc2)cn1` were 3.66 µM (active) and -18.8%.
For `COc1ccc(CCC(=O)Nc2cccc(S(=O)(=O)N(C)C)c2)cc1OC`, the Potency result was “inactive” and the cell number change came out at 15.7%.
For `COc1ccc(/C=C2\CCc3ccccc3C2=O)cc1O`, in that order: “inactive” and -1.8%.
Taken in the same sequence, the figures for `COc1ccccc1NC(=O)Nc1cccc(NC(C)=O)c1` were “inactive” and -3.02%.
`COc1ccc(NC2CCCN(C(=O)CSc3ccccc3)C2)cc1` (centres undefined): the Potency entry was “inactive” and the cell number change is 3.54%.
For `COc1cc(CNc2ncn[nH]2)ccc1OCC(=O)NC(C)(C)C`, in that order: “inactive” and -0.636%.
Consider `Cc1ccc(NC(=O)N(CCC(=O)O)Cc2ccccc2)cc1`, for which the Potency result was “inactive”.
Turning to `Cc1ccccc1NC(=O)COC(=O)c1ccc(S(C)(=O)=O)c([N+](=O)[O-])c1`, the Potency is 25.9 µM (active) and the cell number change was -15.7%.
Taken in the same sequence, the figures for `O=C(O)c1ccc(N/N=C/c2cn(Cc3ccc(F)cc3)c3ccccc23)cc1` were “inactive” and 0.719%.
As to `O=C(O)c1ccc(/C=N/Nc2ncc(C(F)(F)F)cc2Cl)cc1`, the Potency entry is “inactive” and the cell number change was 0.452%.
Taken in the same sequence, the figures for `COCc1cc(C)nc(SCC(=O)Nc2ccc(N3CCOCC3)cc2)c1C#N` were “inactive” and 5.82%.
Taken in the same sequence, the figures for `CC(C)c1onc(C(=O)N2CCCCCC2)c1[N+](=O)[O-]` were “inactive” and -15.8%.
